# Source: ChEMBL document CHEMBL3988442, “University of Dundee, Small-Polar-MMV Screening Library” (2021)
# For some assays here: Potency and affinity values are given separately.
# What was measured:
# Set-up in all cases: scale not given: direction of the effect not stated beside the values
# [1] = target: Protein translocase subunit SecA (Escherichia coli (strain K12)) (UniProt P10408); assay: Assay to Identify E. coli SecA ATPase Inhibitors; assay type: functional; conditions: 30 µM
# [2] = target: T1, Ubiquitin-activating enzyme e1, putative (Leishmania donovani (strain BPK282A1)) (UniProt E9BSI1); assay: Leishmania donovani Ubiquitin Activating Enzyme (LdE1); assay type: functional; conditions: 30 µM
# T1 sequence (whole entry): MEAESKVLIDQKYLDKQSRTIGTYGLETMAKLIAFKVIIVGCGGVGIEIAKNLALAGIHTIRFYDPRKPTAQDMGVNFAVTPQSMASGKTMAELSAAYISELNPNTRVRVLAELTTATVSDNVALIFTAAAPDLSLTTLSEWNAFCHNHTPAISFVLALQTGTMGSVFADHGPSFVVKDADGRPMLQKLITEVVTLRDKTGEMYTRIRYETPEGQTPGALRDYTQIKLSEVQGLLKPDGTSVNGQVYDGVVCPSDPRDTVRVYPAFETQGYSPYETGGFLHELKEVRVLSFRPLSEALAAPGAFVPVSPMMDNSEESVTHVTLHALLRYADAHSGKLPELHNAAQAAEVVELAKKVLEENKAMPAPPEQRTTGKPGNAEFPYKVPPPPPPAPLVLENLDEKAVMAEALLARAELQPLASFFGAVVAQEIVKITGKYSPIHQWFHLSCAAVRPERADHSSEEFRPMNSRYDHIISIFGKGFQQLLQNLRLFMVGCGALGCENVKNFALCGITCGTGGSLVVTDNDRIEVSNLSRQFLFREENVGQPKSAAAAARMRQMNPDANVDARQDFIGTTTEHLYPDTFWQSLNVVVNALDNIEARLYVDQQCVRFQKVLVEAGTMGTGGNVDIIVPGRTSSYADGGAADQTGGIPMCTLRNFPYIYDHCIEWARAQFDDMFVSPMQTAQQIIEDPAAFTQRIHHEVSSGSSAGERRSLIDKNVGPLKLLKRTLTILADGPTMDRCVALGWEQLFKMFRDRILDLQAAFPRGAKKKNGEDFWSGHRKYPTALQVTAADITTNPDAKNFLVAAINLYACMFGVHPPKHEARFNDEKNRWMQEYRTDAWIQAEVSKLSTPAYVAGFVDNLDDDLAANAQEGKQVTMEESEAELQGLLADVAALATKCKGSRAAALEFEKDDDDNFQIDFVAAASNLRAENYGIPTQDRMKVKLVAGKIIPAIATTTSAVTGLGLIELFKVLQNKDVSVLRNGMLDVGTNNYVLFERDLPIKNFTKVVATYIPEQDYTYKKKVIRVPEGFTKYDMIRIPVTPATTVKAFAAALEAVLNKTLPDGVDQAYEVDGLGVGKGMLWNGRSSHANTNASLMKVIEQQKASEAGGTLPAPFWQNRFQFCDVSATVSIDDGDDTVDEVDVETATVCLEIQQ
# [3] = target: AMP-activated protein kinase, AMPK (Homo sapiens) (UniProt P54646+O43741+P54619+Q9UGJ0+Q9Y478+Q13131+Q9UGI9); assay: AMP-dependent Kinase enzyme assay. An in vitro enzyme assay that detects ADP turnover that is directly proportional to AMPK activity. This uses naive AMPK that is activated during the assay with MK-8722; assay type: functional; conditions: 30 µM
# [4] = target: Sialic acid-binding Ig-like lectin 9 (Homo sapiens) (UniProt Q9Y336); assay: Hs-Siglec9 ALPHAscreen SOP 20170721; conditions: 10 µM
# [5] = system: Trypanosoma cruzi; assay: Trypanosoma cruzi phosphomannomutase and mannose-1-phosphate guanylyltransferase assay; assay type: functional; conditions: 10 µM
# [6] = target: T2, Arginase-2, mitochondrial (Homo sapiens) (UniProt P78540); assay: in vitro enzyme assay to detect the production of urea directly proportional to the activity of Arginase II; assay type: functional; conditions: 33.3 µM; note: in the data most compounds retested in dose-response had high values
# T2 sequence (whole entry): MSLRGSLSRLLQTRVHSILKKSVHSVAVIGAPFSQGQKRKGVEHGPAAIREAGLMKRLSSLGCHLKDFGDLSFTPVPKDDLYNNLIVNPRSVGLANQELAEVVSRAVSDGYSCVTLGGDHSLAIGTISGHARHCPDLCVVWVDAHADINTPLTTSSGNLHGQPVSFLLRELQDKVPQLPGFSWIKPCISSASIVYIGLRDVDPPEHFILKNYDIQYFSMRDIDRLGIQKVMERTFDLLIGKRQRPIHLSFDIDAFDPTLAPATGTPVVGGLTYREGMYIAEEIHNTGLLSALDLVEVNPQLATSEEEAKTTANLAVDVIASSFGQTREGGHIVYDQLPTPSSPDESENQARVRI
# [7] = target: T3, Proteasome subunit beta (Trypanosoma cruzi) (UniProt O96673); assay: Trypanosoma cruzi proteasome chymotrypsin-like activity (TcProtChymo) assay.; note: in the data most compounds retested in dose-response had high values; assay type: functional; conditions: 9.37 µM
# T3 sequence (whole entry): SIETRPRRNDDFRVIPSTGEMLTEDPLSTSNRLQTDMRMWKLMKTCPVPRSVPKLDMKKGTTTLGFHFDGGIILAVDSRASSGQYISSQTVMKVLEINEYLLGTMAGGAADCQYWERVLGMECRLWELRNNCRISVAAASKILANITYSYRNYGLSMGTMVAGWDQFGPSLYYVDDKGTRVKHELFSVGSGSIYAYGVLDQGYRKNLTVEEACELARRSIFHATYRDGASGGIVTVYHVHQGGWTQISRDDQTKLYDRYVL
# [8] = species on record: Homo sapiens; assay: To identify inhibition of the IFN signalling (Jak-Stat) pathway via expression of an eGFP reporter gene under the control of an IFN-stimulated response element (ISRE) containing MxA promoter.; assay type: functional; conditions: 30 µM
# [9] = target: T4, Tyrosyl-tRNA synthetase, putative (Trypanosoma cruzi (strain CL Brener)) (UniProt Q4DSP6); assay: Trypanosoma cruzi tyrosyl tRNA synthetase (TcYRS) _High Tyrosine SOP; assay type: functional; conditions: 30 µM; note: in the data most compounds retested in dose-response had high values
# T4 sequence (whole entry): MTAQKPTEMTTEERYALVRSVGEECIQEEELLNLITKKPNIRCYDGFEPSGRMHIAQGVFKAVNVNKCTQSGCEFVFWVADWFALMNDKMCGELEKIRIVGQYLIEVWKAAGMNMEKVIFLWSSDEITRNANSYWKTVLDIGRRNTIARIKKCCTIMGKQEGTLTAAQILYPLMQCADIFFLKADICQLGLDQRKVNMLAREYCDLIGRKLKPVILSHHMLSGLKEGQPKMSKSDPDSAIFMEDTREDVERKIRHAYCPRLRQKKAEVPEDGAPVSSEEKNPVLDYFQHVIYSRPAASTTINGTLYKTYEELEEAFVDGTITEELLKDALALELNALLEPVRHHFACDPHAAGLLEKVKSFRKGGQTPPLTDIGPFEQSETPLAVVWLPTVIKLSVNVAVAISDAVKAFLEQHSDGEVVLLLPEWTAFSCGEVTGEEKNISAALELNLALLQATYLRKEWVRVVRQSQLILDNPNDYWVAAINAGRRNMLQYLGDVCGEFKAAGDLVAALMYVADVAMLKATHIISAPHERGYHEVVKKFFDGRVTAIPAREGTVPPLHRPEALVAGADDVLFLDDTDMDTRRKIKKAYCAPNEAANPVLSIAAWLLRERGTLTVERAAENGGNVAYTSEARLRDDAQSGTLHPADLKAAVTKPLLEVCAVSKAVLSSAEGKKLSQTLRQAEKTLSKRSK
# [10] = target: T4, Tyrosyl-tRNA synthetase, putative (Trypanosoma cruzi (strain CL Brener)); assay: Trypanosoma cruzi tyrosyl tRNA synthetase (TcYRS) SOP; assay type: functional; conditions: 30 µM
# [11] = target: Chromo domain-containing protein 1 (Saccharomyces cerevisiae (strain ATCC 204508 / S288c) (Baker's yeast)) (UniProt P32657); assay: ScCHD-1 Enzyme Inhibition Assay; assay type: functional; conditions: 30 µM; note: in the data most compounds retested in dose-response had high values
# Chromo domain-containing protein 1 (Saccharomyces cerevisiae (strain ATCC 204508 / S288c) (Baker's yeast)), sequence (P32657 whole entry, the tested form may be a part): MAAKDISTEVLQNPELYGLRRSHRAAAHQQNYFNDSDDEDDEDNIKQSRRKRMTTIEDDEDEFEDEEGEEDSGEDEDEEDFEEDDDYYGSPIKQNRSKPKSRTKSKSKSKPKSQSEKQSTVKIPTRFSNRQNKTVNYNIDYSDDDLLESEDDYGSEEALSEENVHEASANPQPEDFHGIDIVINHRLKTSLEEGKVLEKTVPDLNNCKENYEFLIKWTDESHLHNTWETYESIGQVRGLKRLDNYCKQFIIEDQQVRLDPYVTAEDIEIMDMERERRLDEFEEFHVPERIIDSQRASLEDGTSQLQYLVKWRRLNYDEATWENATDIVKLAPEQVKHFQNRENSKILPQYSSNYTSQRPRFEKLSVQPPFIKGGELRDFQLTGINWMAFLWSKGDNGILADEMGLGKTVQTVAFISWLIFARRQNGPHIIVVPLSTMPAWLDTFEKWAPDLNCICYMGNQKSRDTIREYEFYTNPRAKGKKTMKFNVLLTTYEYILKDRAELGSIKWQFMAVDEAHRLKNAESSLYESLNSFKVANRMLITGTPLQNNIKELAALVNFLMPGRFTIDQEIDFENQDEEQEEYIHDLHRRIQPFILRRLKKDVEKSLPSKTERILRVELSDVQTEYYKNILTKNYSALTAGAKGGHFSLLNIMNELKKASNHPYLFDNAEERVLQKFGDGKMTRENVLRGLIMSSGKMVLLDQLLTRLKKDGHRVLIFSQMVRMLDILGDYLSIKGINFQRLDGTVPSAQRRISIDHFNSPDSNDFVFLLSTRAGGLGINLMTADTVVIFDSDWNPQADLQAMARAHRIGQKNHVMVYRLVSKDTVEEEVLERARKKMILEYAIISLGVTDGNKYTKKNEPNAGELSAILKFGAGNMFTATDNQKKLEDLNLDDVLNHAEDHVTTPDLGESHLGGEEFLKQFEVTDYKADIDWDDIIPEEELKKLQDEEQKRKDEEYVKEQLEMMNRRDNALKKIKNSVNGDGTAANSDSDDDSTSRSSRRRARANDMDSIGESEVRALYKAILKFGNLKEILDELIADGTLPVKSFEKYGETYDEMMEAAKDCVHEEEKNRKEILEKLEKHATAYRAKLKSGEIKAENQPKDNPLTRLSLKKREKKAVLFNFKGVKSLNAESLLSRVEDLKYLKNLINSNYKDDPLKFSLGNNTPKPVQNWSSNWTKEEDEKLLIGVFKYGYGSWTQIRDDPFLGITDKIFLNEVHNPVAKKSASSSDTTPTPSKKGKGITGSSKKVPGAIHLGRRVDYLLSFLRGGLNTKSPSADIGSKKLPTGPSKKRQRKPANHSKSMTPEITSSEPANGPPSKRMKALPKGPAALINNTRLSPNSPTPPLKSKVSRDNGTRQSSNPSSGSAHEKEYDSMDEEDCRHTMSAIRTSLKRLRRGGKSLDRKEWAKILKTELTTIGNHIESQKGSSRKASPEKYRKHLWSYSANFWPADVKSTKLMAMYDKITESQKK
# Sialic acid-binding Ig-like lectin 9 (Homo sapiens), sequence (Q9Y336 whole entry): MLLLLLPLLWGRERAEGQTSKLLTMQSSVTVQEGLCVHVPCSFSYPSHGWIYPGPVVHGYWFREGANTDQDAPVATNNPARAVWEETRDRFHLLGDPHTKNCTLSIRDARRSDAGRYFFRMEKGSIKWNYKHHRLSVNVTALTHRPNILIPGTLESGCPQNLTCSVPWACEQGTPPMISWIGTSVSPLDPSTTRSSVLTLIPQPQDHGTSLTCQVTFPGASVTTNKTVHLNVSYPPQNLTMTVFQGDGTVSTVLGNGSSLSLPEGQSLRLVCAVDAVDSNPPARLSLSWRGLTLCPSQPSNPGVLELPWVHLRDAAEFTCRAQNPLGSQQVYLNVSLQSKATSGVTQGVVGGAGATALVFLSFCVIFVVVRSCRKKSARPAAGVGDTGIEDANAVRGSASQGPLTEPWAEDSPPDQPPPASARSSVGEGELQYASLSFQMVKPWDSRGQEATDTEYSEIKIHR
# Protein translocase subunit SecA (Escherichia coli (strain K12)), sequence (P10408 whole entry): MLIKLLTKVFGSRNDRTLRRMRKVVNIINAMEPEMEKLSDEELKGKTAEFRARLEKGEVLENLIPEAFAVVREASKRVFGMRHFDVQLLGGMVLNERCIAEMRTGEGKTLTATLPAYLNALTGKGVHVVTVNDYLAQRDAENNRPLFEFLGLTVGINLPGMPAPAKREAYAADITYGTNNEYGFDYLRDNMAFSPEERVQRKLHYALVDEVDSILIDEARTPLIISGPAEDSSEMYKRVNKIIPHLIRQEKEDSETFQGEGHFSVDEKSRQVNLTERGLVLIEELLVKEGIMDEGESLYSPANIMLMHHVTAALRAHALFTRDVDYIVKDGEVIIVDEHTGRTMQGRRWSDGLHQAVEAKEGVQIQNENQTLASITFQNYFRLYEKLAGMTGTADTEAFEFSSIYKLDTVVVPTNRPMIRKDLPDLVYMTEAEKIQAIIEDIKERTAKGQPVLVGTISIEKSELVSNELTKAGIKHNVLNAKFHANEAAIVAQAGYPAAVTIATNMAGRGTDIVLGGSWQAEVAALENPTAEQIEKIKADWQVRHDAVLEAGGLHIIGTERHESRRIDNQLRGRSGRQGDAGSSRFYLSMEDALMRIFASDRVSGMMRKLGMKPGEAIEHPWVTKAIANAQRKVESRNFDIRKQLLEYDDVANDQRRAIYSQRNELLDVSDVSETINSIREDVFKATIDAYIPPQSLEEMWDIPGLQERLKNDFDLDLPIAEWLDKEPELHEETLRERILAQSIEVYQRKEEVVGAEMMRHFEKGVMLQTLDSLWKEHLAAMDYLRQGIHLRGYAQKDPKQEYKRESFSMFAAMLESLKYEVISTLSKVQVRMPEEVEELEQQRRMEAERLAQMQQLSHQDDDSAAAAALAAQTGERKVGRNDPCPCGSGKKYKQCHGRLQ
smiles,measurement,setting,value
CC(=O)N1CC(=O)N(c2ccccc2)CC12CCN(Cc1nccs1)C2 (stereo not given),Percent Effect,[1],3.29%
same,Percent Effect,[2],10.7%
same,Percent Effect,[3],3.41%
same,Percent Effect,[4],-1.44%
same,Percent Effect,[5],-5.02%
same,Percent Effect,[6],-54.3%
same,Percent Effect,[7],7.69%
same,Percent Effect,[8],-3.63%
same,Percent Effect,[9],7.29%
same,Percent Effect,[10],30%
same,Percent Effect,[11],-7.28%
Cc1cnn(CC2CCCCN2CC(=O)Nc2c(C)n[nH]c2C)c1 (stereo not given),Percent Effect,[1],-3.93%
same,Percent Effect,[2],6.33%
same,Percent Effect,[3],8.13%
same,Percent Effect,[4],0.215%
same,Percent Effect,[5],-4.62%
same,Percent Effect,[6],-5.81%
same,Percent Effect,[7],6.86%
same,Percent Effect,[8],16.1%
same,Percent Effect,[9],1.04%
same,Percent Effect,[10],10.1%
same,Percent Effect,[11],-14.4%
CC(C)(C)OC(=O)NC(C)(C)c1noc(CN2CCCCC2)n1,Percent Effect,[1],-5.9%
same,Percent Effect,[2],8%
same,Percent Effect,[3],-1.12%
same,Percent Effect,[4],-1.61%
same,Percent Effect,[5],-3.02%
same,Percent Effect,[6],1.04%
same,Percent Effect,[7],9.07%
same,Percent Effect,[8],13.4%
same,Percent Effect,[9],2.73%
same,Percent Effect,[10],8.64%
same,Percent Effect,[11],-7.41%
CCn1cc(CN2CCCN(C(=O)c3sccc3C#N)CC2)cn1,Percent Effect,[1],-4.12%
same,Percent Effect,[2],2.53%
same,Percent Effect,[3],-2.86%
same,Percent Effect,[4],-2.29%
same,Percent Effect,[5],-1.04%
same,Percent Effect,[6],-1.14%
same,Percent Effect,[7],-7.94%
same,Percent Effect,[8],-14%
same,Percent Effect,[9],2.46%
same,Percent Effect,[10],3.8%
same,Percent Effect,[11],4.04%
Cn1c(C(F)(F)F)nn(CCNC(=O)NCc2ccccc2)c1=O,Percent Effect,[1],-6.75%
same,Percent Effect,[2],0%
same,Percent Effect,[3],-5.98%
same,Percent Effect,[4],26.1%
same,Percent Effect,[5],7.25%
same,Percent Effect,[6],15%
same,Percent Effect,[7],1.6%
same,Percent Effect,[8],8.74%
same,Percent Effect,[9],4.3%
same,Percent Effect,[10],12.5%
same,Percent Effect,[11],-7.03%
C[C@@H]1CN(C(=O)c2cnc(C3CC3)nc2)CC[C@@]1(O)C1CCOCC1,Percent Effect,[1],-3.43%
same,Percent Effect,[2],10.8%
same,Percent Effect,[3],-4.34%
same,Percent Effect,[4],21.6%
same,Percent Effect,[5],4.44%
same,Percent Effect,[6],-8.57%
same,Percent Effect,[7],6.55%
same,Percent Effect,[8],-5.6%
same,Percent Effect,[9],4.76%
same,Percent Effect,[10],9.76%
same,Percent Effect,[11],-5.75%
COc1nc(C)c(C(=O)N(C)Cc2nc(-c3ccccn3)no2)s1,Percent Effect,[1],-2.52%
same,Percent Effect,[2],13.3%
same,Percent Effect,[3],-11.2%
same,Percent Effect,[4],4.23%
same,Percent Effect,[5],4.97%
same,Percent Effect,[6],-3.65%
same,Percent Effect,[7],18.3%
same,Percent Effect,[8],-0.294%
same,Percent Effect,[9],6.01%
same,Percent Effect,[10],13.6%
same,Percent Effect,[11],-0.207%
Clc1ccc(-n2cc(CNC3CCc4ncnn4C3)cn2)cc1 (stereo not given),Percent Effect,[1],-0.3%
same,Percent Effect,[2],1.27%
same,Percent Effect,[3],7.38%
same,Percent Effect,[4],3.29%
same,Percent Effect,[5],-2.36%
same,Percent Effect,[6],1.5%
same,Percent Effect,[7],10.6%
same,Percent Effect,[8],7.5%
same,Percent Effect,[9],2.08%
same,Percent Effect,[10],10.1%
same,Percent Effect,[11],-1.43%
CC(=O)NCC(=O)N1Cc2nccn2CC(Cn2cccn2)C1 (stereo not given),Percent Effect,[1],-2.33%
same,Percent Effect,[2],-2.7%
same,Percent Effect,[3],5.56%
same,Percent Effect,[4],-2.67%
same,Percent Effect,[5],-5.38%
same,Percent Effect,[6],1.59%
same,Percent Effect,[7],18.6%
same,Percent Effect,[8],3.41%
same,Percent Effect,[9],5.41%
same,Percent Effect,[10],7.69%
same,Percent Effect,[11],-0.528%
N#CC1(C(=O)N2CCN(Cc3cscn3)CC2)CCCC1,Percent Effect,[1],-4.16%
same,Percent Effect,[2],10.1%
same,Percent Effect,[3],-7.12%
same,Percent Effect,[4],-4.28%
same,Percent Effect,[5],-8.78%
same,Percent Effect,[6],2.66%
same,Percent Effect,[7],3.19%
same,Percent Effect,[8],29.4%
same,Percent Effect,[9],0.493%
same,Percent Effect,[10],1.27%
same,Percent Effect,[11],-7.41%
